# In PubChem BioAssay (Tox21):
# Unmarked numbers belong to inactive results. Records with an inconclusive call do not appear. A call without a number means that no potency is given here. Activity calls are given as the source filed them. Calls come from the whole dose curve; as a rule, active = well fitted curve in the direction sought with a large enough effect in the repeat runs; inconclusive = weak or mixed curves; inactive = no such curve, though single readings can be large; an effect the other way counts as inactive or inconclusive.
# Columns and labels:
# [1] = qHTS RealTime-Glo MT Cell Viability Assay in HEK293 cells - 0 hour (AID 1224880); note: top concentration of the series differs between compounds; nearly all actives have a fitted effect of over 45% in size
# Method in brief: (§1)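 Real-time viability in HEK293: signal arises when living cells convert a prosubstrate for NanoLuc in the medium, so luminescence tracks viable cell number. Compound (23 nL, DMSO) added 5 h post-seeding; kinetic reads at 0–40 h, 37 C.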
# [2] = A CellTox Green Cytotoxicity Assay to monitor cytotoxicity in HEK293 cells - 32 hour (AID 1224881); note: nearly all actives have a fitted effect of over 40% in size
# Method in brief: (§2)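 Cells (HEK293, 600/well) and dye reagent are dispensed together. After 5 h at 37 C, 23 nL compound is pinned in. Plates stay at 37 C for 40 h with fluorescence read at 0h, 8h, 16h, 24h, 32h and 40h.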
# [3] = A CellTox Green Cytotoxicity Assay to monitor cytotoxicity in HepG2 cells - 0 hour (AID 1224882); note: nearly all actives have a fitted effect of over 35% in size; note: potency is the fitted concentration of half-maximal effect
# Method in brief: (§3)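 Cells and non-lytic dye reagent are dispensed together (600 HepG2 cells/well) and incubated 5 h before DMSO compound transfer. Kinetic fluorescence is then recorded in the same wells during 40 h at 37 C.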
# [4] = A CellTox Green Cytotoxicity Assay to monitor cytotoxicity in HepG2 cells - 32 hour (AID 1224883); note: nearly all actives have a fitted effect of over 50% in size
# Method in brief: as §3
# [5] = A CellTox Green Cytotoxicity Assay to monitor cytotoxicity in HEK293 cells - 8 hour (AID 1224884); note: nearly all actives have a fitted effect of over 35% in size
# Method in brief: as §2
# [6] = qHTS RealTime-Glo MT Cell Viability Assay in HepG2 cells - 16 hour (AID 1224885); note: nearly all actives have a fitted effect of over 50% in size
# Method in brief: (§4)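 Viability was tracked continuously by NanoLuc luminescence from prosubstrate reduced by living HepG2 cells, at successive time points over 40 h of compound exposure. Cells with reagent were preincubated 5 h at 37 °C before compound addition.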
# [7] = qHTS RealTime-Glo MT Cell Viability Assay in HEK293 cells - 24 hour (AID 1224886); note: top concentration of the series differs between compounds; nearly all actives have a fitted effect of over 50% in size
# Method in brief: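 Viability tracked continuously by luminescence as live cells reduce a prosubstrate for NanoLuc; HEK293 cells preincubated 5 h, compound-treated at 37 C, and read at 0, 8, 16, 24, 32 and 40 h.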
# [8] = qHTS RealTime-Glo MT Cell Viability Assay in HEK293 cells - 8 hour (AID 1224887); note: top concentration of the series differs between compounds; nearly all actives have a fitted effect of over 50% in size
# Method in brief: as §1
# [9] = A CellTox Green Cytotoxicity Assay to monitor cytotoxicity in HEK293 cells - 16 hour (AID 1224888); note: nearly all actives have a fitted effect of over 35% in size
# Method in brief: as §2
# [10] = qHTS RealTime-Glo MT Cell Viability Assay in HepG2 cells - 0 hour (AID 1224889); note: nearly all actives have a fitted effect of over 50% in size
# Method in brief: as §4
SMILES,outcome [1],Potency [2],Potency [3],Potency [4],Potency [5],outcome [6],Potency [7],Potency [8],Potency [9],Potency [10]
O=Cc1ccccc1[N+](=O)[O-],inactive,inactive,inactive,inactive,inactive,inactive,inactive,inactive,inactive,inactive
CC(O)CN(CCCN(C)C)CCCN(C)C (stereo not drawn),inactive,inactive,inactive,inactive,inactive,inactive,inactive,inactive,inactive,inactive
C1C2OC2C2C1C1CC2C2OC12 (stereo not drawn),inactive,inactive,inactive,inactive,inactive,inactive,inactive,inactive,inactive,inactive
CO[Si](OC)(OC)OC,inactive,inactive,inactive,inactive,inactive,inactive,inactive,inactive,inactive,inactive
NC(=O)c1ncn([C@@H]2O[C@H](CO)[C@@H](O)[C@H]2O)c1N,inactive,inactive,10.7 µM (active),inactive,inactive,inactive,inactive,inactive,inactive,inactive
CCCCc1ccc(N)cc1,inactive,inactive,inactive,inactive,inactive,inactive,–,inactive,inactive,inactive
CC(C)CCCCCCN,inactive,inactive,inactive,inactive,inactive,inactive,inactive,inactive,inactive,inactive
CCN1CCN(c2cc3c(cc2F)c(=O)c(C(=O)O)cn3C2CC2)CC1,inactive,inactive,inactive,–,inactive,inactive,inactive,inactive,inactive,inactive
CCN1CCCC1CNC(=O)c1cc(S(N)(=O)=O)ccc1OC (stereo not drawn),inactive,inactive,inactive,inactive,–,inactive,–,inactive,inactive,inactive
CCCCCCCCCCCCI,inactive,inactive,inactive,inactive,–,inactive,inactive,inactive,inactive,inactive
Cc1ncc(CSSCc2cnc(C)c(O)c2CO)c(CO)c1O,inactive,inactive,inactive,–,inactive,inactive,inactive,inactive,inactive,–
CCCOc1ccccc1-c1nc2n[nH]nc2c(=O)[nH]1,inactive,inactive,inactive,inactive,inactive,inactive,–,inactive,inactive,inactive
C#CC(C)(O)CC(C)C (stereo not drawn),inactive,inactive,inactive,–,inactive,inactive,inactive,inactive,inactive,inactive
CC(CCO)CCCC(C)(C)O (stereo not drawn),inactive,inactive,inactive,–,inactive,inactive,inactive,inactive,inactive,inactive
C=C[Si](OC)(OC)OC,inactive,inactive,inactive,–,inactive,inactive,inactive,inactive,inactive,inactive
CCC(=O)/C=C/c1ccc(OC)cc1,inactive,inactive,inactive,–,inactive,inactive,inactive,inactive,inactive,–
Cc1onc(-c2ccccc2)c1-c1ccc(S(N)(=O)=O)cc1,inactive,inactive,inactive,inactive,inactive,inactive,–,–,inactive,–
CCCCc1ccc2cccc(S(=O)(=O)O)c2c1,inactive,inactive,inactive,–,inactive,inactive,inactive,inactive,inactive,–
CC(C)CCCC(C)CCCC(C)CCCCC(C)CCCC(C)CCCC(C)C (stereo not drawn),inactive,inactive,inactive,–,inactive,inactive,inactive,inactive,inactive,inactive
C=C(C)C(=O)NCCCN(C)C,inactive,inactive,inactive,inactive,–,inactive,inactive,inactive,–,inactive
CC(C)=CC(=O)O,inactive,inactive,inactive,–,inactive,inactive,inactive,inactive,inactive,inactive
CC1=CC(=O)CCC1,inactive,inactive,inactive,–,inactive,inactive,inactive,inactive,inactive,inactive
CCCCNc1ccccc1,inactive,inactive,inactive,–,inactive,inactive,inactive,inactive,inactive,–
CCCCCCOC(=O)c1ccccc1O,inactive,inactive,inactive,inactive,–,inactive,inactive,inactive,inactive,inactive
O=C(O)C(O)[C@H](O)[C@@H](O)[C@H](O)[C@H](O)CO (stereo partly drawn),inactive,inactive,inactive,–,inactive,inactive,inactive,inactive,inactive,inactive
